# TEAD-YAP block: TEAD-YAP interaction inhibition, primary screen, TEAD-YAP interaction inhibitor project, luminescence, HEK-TIYL cells; TEAD-Gal4/YAP UAS-luciferase luminescence; inhibition, % at 9.12 µM; actives 1.4% (n = 640,000); AID 1259422, 2018; in the data active means inhibition above about 32%;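 further: 0% = median of test compound wells and 100% = reference inhibitor wells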
# FBW7 act: FBW7 E3 ligase activators, primary screen, biochemical, AlphaScreen, human; F-box/WD repeat-containing protein 7 (Homo sapiens), Q969H0; AID 1259310, 2017; actives 0.13% (n = 650,000); normalized activity (activation), % at 26.1 µM; AlphaScreen FBW7–phospho-cyclin E peptide binding, activator screen; in the data active means normalized activity above about 1.9%;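 further: purified mutant Fbw7 with reduced substrate affinity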
# GPR151 ag: activators of human GPR151, primary screen, cell-based, PathHunter beta-arrestin, luminescence | activation, % at 11.2 µM | actives 1% (n = 650,000) | PathHunter beta-arrestin GPR151 cells | G-protein coupled receptor 151 (Homo sapiens), Q8TDV0 | AID 1508602, 2020; in the data active means activation above about 4.9%;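 further: 0% = median of compound wells and 100% = cells with positive control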
# MITF inh: MITF inhibitors, primary screen, biochemical, AlphaScreen, human; Microphthalmia-associated transcription factor (Homo sapiens), O75030; AlphaScreen MITF homodimerization, bead proximity signal; inhibition, % at 2.6 µM; actives 0.91% (n = 650,000); AID 1259374, 2018; in the data active means inhibition above about 50%;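 further: 0% = vehicle wells with protein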
# Target sequence (O75030 whole entry, looked up): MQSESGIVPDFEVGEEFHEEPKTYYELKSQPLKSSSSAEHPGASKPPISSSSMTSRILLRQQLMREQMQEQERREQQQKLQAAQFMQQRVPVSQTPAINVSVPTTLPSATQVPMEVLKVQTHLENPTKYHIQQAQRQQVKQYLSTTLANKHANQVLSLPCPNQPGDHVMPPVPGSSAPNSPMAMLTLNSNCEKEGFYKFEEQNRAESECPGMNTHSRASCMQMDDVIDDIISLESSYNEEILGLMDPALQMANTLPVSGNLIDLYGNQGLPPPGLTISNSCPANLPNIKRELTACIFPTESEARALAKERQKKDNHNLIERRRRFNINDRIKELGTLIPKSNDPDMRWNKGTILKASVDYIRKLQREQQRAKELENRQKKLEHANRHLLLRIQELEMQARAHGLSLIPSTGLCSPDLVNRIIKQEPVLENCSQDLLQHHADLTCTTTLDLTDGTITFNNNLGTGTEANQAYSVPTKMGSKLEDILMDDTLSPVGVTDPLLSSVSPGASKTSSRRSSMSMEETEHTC
# * = called active by the depositor. Hits are enriched below; roughly 3.4% of the tested compounds scored in any of these assays.
SMILES,TEAD-YAP block,FBW7 act,GPR151 ag,MITF inh
O=C(O)c1cccc(COc2cccc(Cl)c2)c1,-36.8,-0.1,-12.8,10.2
CN1C(=O)/C(=C/c2cc(Cl)ccc2O)NC1=S,62.2*,0.0,1.8,-6.9
CCOC(=O)c1ccc(OCCCN2CCCCCC2)cc1,5.5,-0.5,0.5,16.9
CCN1/C(=C/c2ccc3ccccc3[n+]2CC)Sc2ccc(Br)cc21,71.3*,-0.5,1.1,16.1
CC1CN(C(=O)N2CCC(C(=O)NCC(C)c3ccccc3)CC2)c2ccccc2O1 (centres undefined),7.0,-0.2,-0.9,4.6
CCc1ccc(Nc2nnc(-c3cc4ccc(O)cc4oc3=O)s2)cc1,34.3*,0.3,1.7,-1.2
CC1=C(C)/C(=N\S(=O)(=O)c2ccccc2)C=C(Cl)C1=O,1.4,-0.1,-0.5,6.2
CCC(C)NC(=O)c1cn(C2CCCCC2)c(=O)c2c1c1ccccc1n2C (centres undefined),4.4,2.3*,1.2,13.7
O=C1C(C=Nc2ccc3c(c2)CCC3)=C(O)c2ccccc21,48.6*,-0.1,0.4,2.1
CCOc1ccc(Nc2nc(N3CCOCC3)c3ccccc3n2)cc1,22.8,0.0,0.5,-0.6
CC(=O)N1CCN(Cc2cccc(Cl)c2Cl)CC1,-3.4,-0.1,0.7,-4.7
COc1cccc(C(=O)Nc2ccc3scnc3c2)c1,63.4*,-0.2,-8.6,-3.0
CC(=O)COc1ccc2c(C)c(Cl)c(=O)oc2c1C,-4.8,0.0,-0.2,-7.4
Oc1c(C(Nc2nccs2)c2ccc(F)cc2)ccc2cccnc12 (centres undefined),43.3*,-1.8,-1.1,22.1
COc1cc(C(C)=O)ccc1OCC(O)CNCC1(N2CCCCC2)CCCCC1 (centres undefined),2.1,0.3,-1.6,41.7
Cc1ccccc1C1CC(=O)NC2=C1C(=O)CC(c1ccccc1Cl)C2 (centres undefined),3.1,0.0,0.1,13.9
CN1CCN(c2cc(-c3ccccn3)nc(-c3ccccn3)n2)CC1,31.7,-0.9,1.6,112.4*
COc1ccc(NC(=O)c2cc(S(=O)(=O)N3CCN(c4ccccn4)CC3)ccc2F)cc1,6.7,1.9*,3.5,6.5
COc1cc2ccccc2cc1C(=O)N/N=C/c1cccs1,49.8*,0.1,-0.3,-9.4
CCCN(CCC)c1ncnc2c1cnn2-c1ccc(Cl)cc1,6.8,0.4,1.7,4.8
O=C(Nc1nc(-c2cccs2)cs1)c1ccc(Br)cc1,-25.1,-0.1,0.3,-14.2
O=C(Nc1cc(-c2cccs2)nn1CCO)C1CCC1,-0.2,-0.3,-0.4,-1.0
COc1ccc(S(=O)(=O)Nc2cccc(SC)c2)cc1C,2.8,0.0,-0.4,9.8
O=C1NC(=S)N/C1=C/c1ccc(-c2ccc3c(c2)C(=O)OC3)o1,3.6,2.5*,-1.0,-42.6
C/C=C/COC(=O)C1=C(C)NC(=O)NC1c1ccccc1Cl (centres undefined),47.5*,0.6,0.5,-2.5
SMILES,TEAD-YAP block,FBW7 act,GPR151 ag,MITF inh
O=C(c1ccccc1F)N1CCCC(c2nc(N3CCOCC3)ncc2-c2ccncc2)C1 (centres undefined),56.4*,0.0,0.7,-4.0
O=C(Cc1ccc([N+](=O)[O-])cc1)OCC(=O)c1ccc2ccccc2c1,46.4*,-0.1,1.1,20.4
CCC(C)(C)NC(=O)C(OC(=O)c1ccco1)c1ccc(C)cc1 (centres undefined),-3.0,1.9*,-0.3,7.6
Cc1cc2nc(N3CCCN(Cc4ccc(CO)o4)CC3)nc(C)c2cc1C,-5.2,-0.2,1.6,0.0
CCc1nnc(NC(=O)c2ccc(-c3ccccc3)cc2)s1,-54.0,0.1,0.4,18.3
CCn1c(=N)c(C(=O)NC)cc2c(=O)n3cccc(C)c3nc21,32.2*,0.0,-0.7,20.1
COc1ccc(C2NC(=S)NC(C)=C2C(=O)c2ccccc2)cc1 (centres undefined),56.6*,0.5,-2.3,16.6
Cn1/c(=N/N=C2\CCCCC2=O)sc2ccccc21,-35.3,0.0,1.2,-13.7
O=C(/C=C(\O)c1ccccc1)C(=O)/C=C1\NC2(CCCCC2)Cc2ccccc21,-16.8,-0.1,-1.0,18.5
O=C(CCC1(Cc2ccccc2)CCC(=O)N1)NCc1cccs1 (centres undefined),-46.1,0.3,-0.9,14.6
CC1=CC(=C2C(=O)NC(=S)NC2=O)C=C(C)N1CC(C)C,-2.1,0.4,1.3,10.5
c1csc(-c2cn3nc4c(nc3n2)CCCC4)c1,33.6*,-0.2,-5.6,2.2
NNC(=O)/C(=C/c1cccs1)NC(=O)c1ccccc1,46.6*,-0.2,-0.6,-0.3
Fc1cccc(-c2cc3nc4c(c(N5CCN(c6ncccn6)CC5)n3n2)CCC4)c1,-5.8,0.1,3.0,-3.7
N#Cc1ccccc1Cn1nc(-c2cccc3ncccc23)oc1=O,52.8*,0.1,-0.2,13.9
CC(=O)O/N=C(\N)c1nonc1N1CCOCC1,-6.7,1.9*,-1.7,19.6
COCCCNC(=O)c1cnn(-c2nccc(-c3ccc(OC)c(F)c3)n2)c1C1CC1,48.5*,0.2,-1.2,13.1
Cc1ccc(C(=O)/C=C/Nc2ccc(Br)cc2F)o1,77.2*,-0.2,-0.5,6.2
CCCSC1=C(C#N)C(c2ccc(C)s2)CC(=O)N1 (centres undefined),-2.6,0.0,0.2,1.0
c1ccc(CN2CCC(Nc3nc(Nc4ccc(-n5ccnc5)cc4)nc4c3ncn4-c3ccsc3)CC2)cc1,42.3*,-0.2,0.1,13.1
CCOC(=O)c1[nH]c(C)c(/C(C)=N\Nc2ccc([N+](=O)[O-])cc2[N+](=O)[O-])c1C,-3.9,-0.1,-0.2,-1.2
CC(=O)Nc1c(C#N)c(-c2ccc([N+](=O)[O-])cc2)cc2nc3ccccc3n12,-5.3,0.0,0.2,2.5

# Assay outcomes: PubChem BioAssay, The Scripps Research Institute Molecular Screening Center
